From PubChem BioAssay (EPA / NIEHS)
“And” between values parts separate entries of the source, which are not always exact repeats. Identical values can stand only once. Some compounds were tested as several samples or in several runs, with calls that do not always agree. The source made the active and inactive calls. The calls were made as follows: active = hit-call score of the fitted dose curve at least 0.9, where 1 is the maximum; inactive = score below 0.9.

Legend:
[1] = read-out: Intercellular Adhesion Molecule 1 (ICAM1), ICAM1 (gene 3383); assay: BSK_BE3C_ICAM1: BioMAP Diversity Plus: BE3C Assay for Intercellular Adhesion Molecule 1 (ICAM1) Biomarker Activity (AID 2284278); conditions: primary human bronchial epithelial cells;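 also: cell-surface ICAM-1 protein level quantified by ELISA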
Outline: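 hu bronchial epithelial primary cells, 24 h cpd exposure, ICAM-1 ELISA; gain-of-signal fit vs DMSO baseline.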

[2] = read-out: Interferon-inducible T-cell alpha chemoattractant (ITAC), CXCL11 (gene 6373); assay: BSK_BE3C_ITAC: BioMAP Diversity Plus: BE3C Assay for Interferon-inducible T-cell alpha chemoattractant (ITAC) Biomarker Activity (AID 2284279); conditions: primary human bronchial epithelial cells
Outline: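 ELISA read-out of I-TAC after 24 h chemical dosing of human lung primary bronchial epithelial cells; gain-of-signal fit vs DMSO baseline. Parallel SRB total-protein staining (0.1% SRB, 10% TCA fixation, 560 nm) assessed cytotoxicity.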

[3] = read-out: Interleukin-8 (IL8), CXCL8 (gene 3576); assay: BSK_BE3C_IL8: BioMAP Diversity Plus: BE3C Assay for Interleukin-8 (IL8) Biomarker Activity (AID 2284280); conditions: primary human bronchial epithelial cells
Outline: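 Measured at 24 h after treatment, IL-8 from human primary bronchial epithelial cells is determined by ELISA, and the response is modelled as increasing relative to DMSO negative control.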

[4] = read-out: Epidermal growth factor receptor (EGFR), EGFR (gene 1956); assay: BSK_BE3C_EGFR: BioMAP Diversity Plus: BE3C Assay for Epidermal growth factor receptor (EGFR) Biomarker Activity (AID 2284281); conditions: primary human bronchial epithelial cells
Outline: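 Measured 24 h after dosing in primary human bronchial epithelial cultures, EGFR was read by ELISA; gain of signal over DMSO control defined activity.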

[5] = read-out: KRT18 (gene 3875); assay: BSK_BE3C_Keratin818: BioMAP Diversity Plus: BE3C Assay for Keratin 818 Biomarker Activity (AID 2284282); conditions: primary human bronchial epithelial cells
Outline: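 In this multiplexed primary-cell system, bronchial epithelial cells were dosed and harvested at 24 h. Keratin 8/18 was determined by ELISA and analysed for increases over DMSO controls.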

[6] = read-out: Matrix Metallopeptidase 9 (MMP9), MMP9 (gene 4318); assay: BSK_BE3C_MMP9: BioMAP Diversity Plus: BE3C Assay for Matrix Metallopeptidase 9 (MMP9) Biomarker Activity (AID 2284283); conditions: primary human bronchial epithelial cells
Outline: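 Human primary bronchial epithelial cells in the BE3C system were dosed with compound for 24 h. MMP-9 was measured by ELISA, and the positive-direction response was fitted relative to DMSO as baseline. Parallel SRB staining gauged cytotoxicity.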

[7] = read-out: Plasminogen activator inhibitor-1 (PAI1), SERPINE1 (gene 5054); assay: BSK_CASM3C_PAI1: BioMAP Diversity Plus: CASM3C Assay for Plasminogen activator inhibitor-1 (PAI1) Biomarker Activity (AID 2284284); conditions: primary human coronary artery smooth muscle cells
[8] = read-out: Intercellular Adhesion Molecule 1 (ICAM1), ICAM1 (gene 3383); assay: BSK_hDFCGF_ICAM1: BioMAP Diversity Plus: hDFCGF Assay for Intercellular Adhesion Molecule 1 (ICAM1) Biomarker Activity (AID 2284287); conditions: primary human foreskin fibroblasts
Outline: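 ICAM-1 ELISA readout 24 h after dosing, DMSO as baseline, in human dermal foreskin fibroblast cultures. Cytotoxicity checked in parallel wells by SRB staining (0.1% SRB, 10% TCA fixation, 560 nm).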

[9] = BSK_MyoF_SRB: Viability Assessment in the BioMAP Diversity Plus: MyoF Assay (AID 2284267); conditions: primary human lung fibroblasts;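 also: total protein by SRB absorbance in parallel cultures as cytotoxicity measure; cells assessed 24 h after compound addition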
Outline: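 In this viability endpoint, fibroblasts from human lung are treated for 24 h, TCA-fixed, SRB-stained (0.1%) and read at 560 nm. Gain of signal relative to DMSO defines activity.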

[10] = read-out: Matrix Metallopeptidase 1 (MMP1), MMP1 (gene 4312); assay: BSK_MyoF_MMP1: BioMAP Diversity Plus: MyoF Assay for Matrix Metallopeptidase 1 (MMP1) Biomarker Activity (AID 2284268); conditions: primary human lung fibroblasts
Outline: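 ELISA readout of MMP1 in primary human lung fibroblast cultures, 24 h post-dosing. Gain of signal versus DMSO vehicle control defines activity. Parallel SRB staining (0.1% after 10% TCA fixation, 560 nm) flags overt cytotoxicity.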

[11] = read-out: TIMP metallopeptidase inhibitor 1 (TIMP1), TIMP1 (gene 7076); assay: BSK_MyoF_TIMP1: BioMAP Diversity Plus: MyoF Assay for TIMP metallopeptidase inhibitor 1 (TIMP1) Biomarker Activity (AID 2284269); conditions: primary human lung fibroblasts
Outline: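 ELISA read-out of TIMP-1 from primary human lung fibroblast cultures 24 h after compound dosing; gain of signal relative to DMSO vehicle baseline defines activity.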

[12] = read-out: Matrix Metallopeptidase 1 (MMP1), MMP1 (gene 4312); assay: BSK_BF4T_MMP1: BioMAP Diversity Plus: BF4T Assay for Matrix Metallopeptidase 1 (MMP1) Biomarker Activity (AID 2284270); conditions: primary human bronchial epithelial cells with fibroblasts
Outline: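 MMP-1 quantified by ELISA in primary human bronchial epithelial/dermal fibroblast co-cultures, 24 hours post-dosing, with DMSO as baseline; parallel sulforhodamine B staining (560 nm) tracks overt cytotoxicity.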

[13] = read-out: Matrix Metallopeptidase 3 (MMP3), MMP3 (gene 4314); assay: BSK_BF4T_MMP3: BioMAP Diversity Plus: BF4T Assay for Matrix Metallopeptidase 3 (MMP3) Biomarker Activity (AID 2284271); conditions: primary human bronchial epithelial cells with fibroblasts
Outline: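 MMP-3 level read by ELISA after 24 h chemical exposure of bronchial epithelial cell/dermal fibroblast co-cultures, fitted upward relative to DMSO. Parallel cultures stained with 0.1% SRB after TCA fixation gauge overt cytotoxicity.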

[14] = read-out: Tissue plasminogen activator (tPA), PLAT (gene 5327); assay: BSK_BF4T_tPA: BioMAP Diversity Plus: BF4T Assay for Tissue plasminogen activator (tPA) Biomarker Activity (AID 2284272); conditions: primary human bronchial epithelial cells with fibroblasts
Outline: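 tPA level quantified by ELISA at 24 h post-treatment in bronchial epithelial/dermal fibroblast co-cultures, gain of signal scored against DMSO baseline. Parallel cultures stained with 0.1% SRB (560 nm) to flag overt cytotoxicity.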

[15] = read-out: Plasminogen Activator Inhibitor-1 (PAI1), SERPINE1 (gene 5054); assay: BSK_BF4T_PAI1: BioMAP Diversity Plus: BF4T Assay for Plasminogen Activator Inhibitor-1 (PAI1) Biomarker Activity (AID 2284273); conditions: primary human bronchial epithelial cells with fibroblasts
Outline: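 PAI-1 levels quantified by ELISA 24 h post-dosing in bronchial epithelial cell plus dermal fibroblast cultures. Signal gain referenced to DMSO baseline. Sulforhodamine B total-protein staining of parallel wells checked cytotoxicity.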

[16] = BSK_BF4T_SRB: Viability Assessment in the BioMAP Diversity Plus: BF4T Assay (AID 2284274); conditions: primary human bronchial epithelial cells with fibroblasts
Outline: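 Cytotoxicity measured as total protein: cells fixed with 10% TCA, stained with 0.1% SRB, read at 560 nm. Bronchial epithelial/dermal fibroblast co-culture, 24 h after dosing, with positive-direction fitting relative to DMSO.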

[17] = read-out: urokinase Plasminogen Activator (uPA), PLAU (gene 5328); assay: BSK_BF4T_uPA: BioMAP Diversity Plus: BF4T Assay for urokinase Plasminogen Activator (uPA) Biomarker Activity (AID 2284275); conditions: primary human bronchial epithelial cells with fibroblasts
Outline: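 uPA levels measured by ELISA at 24 hours in BF4T cultures (bronchial epithelial cells plus dermal fibroblasts) and compared with DMSO; cytotoxicity tracked in parallel cultures by sulforhodamine B staining.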

[18] = read-out: Matrix Metallopeptidase 9 (MMP9), MMP9 (gene 4318); assay: BSK_BF4T_MMP9: BioMAP Diversity Plus: BF4T Assay for Matrix Metallopeptidase 9 (MMP9) Biomarker Activity (AID 2284276); conditions: primary human bronchial epithelial cells with fibroblasts
Outline: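 MMP-9 levels were measured by ELISA after 24 h exposure of bronchial epithelial cell/dermal fibroblast co-cultures, with DMSO as baseline. Parallel cultures were stained with 0.1% SRB after TCA fixation, read at 560 nm, to flag overt cytotoxicity.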

[19] = read-out: Interleukin-8 (IL8), CXCL8 (gene 3576); assay: BSK_IMphg_IL8: BioMAP Diversity Plus: IMphg Assay for Interleukin-8 (IL8) Biomarker Activity (AID 2284277); conditions: primary human endothelial cells with macrophages
Outline: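 IL-8 levels were measured by ELISA 24 h after dosing in primary human venular endothelial cell–macrophage cultures, referenced to DMSO; parallel SRB staining monitored overt cytotoxicity.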

[20] = read-out: Vascular cell adhesion molecule 1 (VCAM1), VCAM1 (gene 7412); assay: BSK_IMphg_VCAM1: BioMAP Diversity Plus: IMphg Assay for Vascular cell adhesion molecule 1 (VCAM1) Biomarker Activity (AID 2284286); conditions: primary human endothelial cells with macrophages
Outline: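 ELISA read-out of VCAM-1 on venular endothelial cell/macrophage co-cultures at 24 h post-treatment, with DMSO as baseline and positive-direction fitting. Parallel sulforhodamine B total-protein staining (560 nm) served as the overt cytotoxicity measure.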

CC(C)CCCC(C)(C)O
outcome [1]: inactive | outcome [2]: inactive | outcome [3]: inactive | outcome [4]: inactive | outcome [5]: inactive | outcome [6]: inactive | outcome [7]: inactive | outcome [8]: inactive

CCOC(=O)C=Cc1ccccc1
outcome [9]: inactive | outcome [10]: inactive | outcome [11]: inactive

CC(=O)OCC=C(C)CCC=C(C)CCC=C(C)C
outcome [9]: inactive | outcome [10]: inactive | outcome [11]: inactive

c1ccc(OCCOc2ccccc2)cc1
outcome [1]: inactive | outcome [2]: inactive | outcome [3]: inactive | outcome [4]: inactive | outcome [5]: inactive | outcome [6]: inactive | outcome [7]: inactive | outcome [8]: inactive

CC(=O)CCC=C(C)CCC=C(C)C
outcome [9]: inactive | outcome [10]: inactive | outcome [11]: inactive

O=C1OC2(c3ccc(O)cc3Oc3cc(O)ccc32)c2ccccc21
outcome [9]: inactive | outcome [10]: inactive | outcome [11]: inactive

O=C(O)C(F)(F)C(F)(F)C(F)(F)C(F)(F)C(F)(F)C(F)(F)C(F)(F)C(F)F
outcome [9]: inactive | outcome [10]: inactive | outcome [11]: inactive | AC50 [12]: 51.9 µM (active) | outcome [12]: inactive | outcome [13]: inactive | AC50 [14]: 4.37 µM (active) and 2.45 µM (active) | AC50 [15]: 2.94 µM (active) and 2.8 µM (active) | outcome [16]: inactive | outcome [17]: inactive | outcome [18]: inactive | outcome [19]: inactive | outcome [1]: inactive | outcome [2]: inactive | outcome [3]: inactive | outcome [4]: inactive | outcome [5]: inactive | outcome [6]: inactive | outcome [7]: inactive | outcome [20]: inactive | outcome [8]: inactive

O=S1(=O)CC(Cl)(Cl)C(Cl)(Cl)C1
AC50 [9]: 2.14 µM (active) | AC50 [10]: 3.45 µM (active) | AC50 [11]: 3.94 µM (active)

O=C(O)C(F)(F)OC(F)(F)C(F)(F)OC(F)(F)C(F)(F)C(F)(F)C(F)(F)F
outcome [9]: inactive | outcome [10]: inactive | AC50 [11]: 11.9 µM (active) and 8.26 µM (active) | outcome [12]: inactive | AC50 [13]: 12.9 µM (active) and 17.8 µM (active) | outcome [14]: inactive | outcome [15]: inactive | outcome [16]: inactive | outcome [17]: inactive | outcome [18]: inactive | outcome [19]: inactive | outcome [1]: inactive | AC50 [2]: 7.77 µM (active) and 7.6 µM (active) | outcome [3]: inactive | AC50 [4]: 35 µM (active) and 17.7 µM (active) | outcome [5]: inactive | outcome [6]: inactive | outcome [7]: inactive | outcome [20]: inactive | outcome [8]: inactive

CCn1cc(C(=O)O)c(=O)c2ccc(C)nc21
outcome [1]: inactive | outcome [2]: inactive | outcome [3]: inactive | outcome [4]: inactive | outcome [5]: inactive | outcome [6]: inactive | outcome [7]: inactive | outcome [8]: inactive

CC(C)(CO)CO
outcome [1]: inactive | outcome [2]: inactive | outcome [3]: inactive | outcome [4]: inactive | outcome [5]: inactive | outcome [6]: inactive | outcome [7]: inactive | outcome [8]: inactive

C=C(F)C(=O)OC(C(F)(F)F)C(F)(F)F
outcome [9]: inactive | outcome [10]: inactive | outcome [11]: inactive | outcome [12]: inactive | outcome [13]: inactive | outcome [14]: inactive | outcome [15]: inactive | outcome [16]: inactive | outcome [17]: inactive | outcome [18]: inactive | outcome [19]: inactive | outcome [1]: inactive | outcome [2]: inactive | outcome [3]: inactive | outcome [4]: inactive | outcome [5]: inactive | outcome [6]: inactive | outcome [7]: inactive | outcome [20]: inactive | outcome [8]: inactive

CC(C)Cc1ccc(C(C)C(=O)O)cc1 (stereo not drawn)
outcome [9]: inactive | outcome [10]: inactive | outcome [11]: inactive

CCCCCCCC1CCCC1=O (stereo not drawn)
AC50 [9]: 32.4 µM (active) | AC50 [10]: 32.4 µM (active) | outcome [11]: inactive

Nc1ccc(N)c([N+](=O)[O-])c1
outcome [9]: inactive | outcome [10]: inactive | outcome [11]: inactive

CCC(=O)OCC=Cc1ccccc1
outcome [9]: inactive | outcome [10]: inactive | outcome [11]: inactive

c1ccc2c(c1)-c1ccc3ccc4cccc5cc-2c1c3c45
outcome [9]: inactive | AC50 [10]: 1.33 µM (active) | outcome [11]: inactive
